Most compounds without a hit are left out; they make up all but 19% or so of the library.
DT40 TDP1 no CPT – qHTS for Inhibitors of human tyrosyl-DNA phosphodiesterase 1 (TDP1): qHTS in cells in absence of CPT | DT40 Tdp1-/- hTDP1 cells, no CPT, ATP luminescence, 48 h | Potency, µM (top dose mostly 46.2 µM), inactives show at the highest dose activity change, negative = growth inhibition, actives largely listed as inhibitors | hit rate 15% among 420,000; also: potency is read from the fitted curve at half-maximal effect; nearly all actives have a fitted effect of over 55% in size
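Luminescent ATP content (CellTiter-Glo) served as the growth readout. Knockout chicken DT40 cells expressing human TDP1 were exposed to compounds without camptothecin for a minimum 48 hr at 37 °C.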
DT40 TDP1 CPT – DT40-hTDP1 cell growth loss with CPT; Potency, µM (doses to about 46.2 µM), for inactives: at the highest dose activity change, negative = growth inhibition, usual class: inhibitors; chicken DT40 Tdp1-/-;hTDP1 cells + 20 nM CPT, ATP luminescence, 48 h; hit rate 12% among 420,000; also: potency is read from the fitted curve at half-maximal effect; nearly all actives have a fitted effect of over 55% in size
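Chicken DT40 Tdp1-/- cells stably complemented with human TDP1 were seeded at 400 cells/well in medium containing 20 nM camptothecin, exposed to pin-transferred compounds, and grown at 37 °C for at least 48 hr. Viability was read as ATP luminescence.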
ELG1 repair inh – blocks ELG1-dependent DNA repair in HEK293T cells | HEK293T ELG1-luciferase reporter, luminescence, 16 h; DNA damage induced by 5-fluorouridine | Potency, µM (series often up to 46.1 µM), without a hit: at the top dose activity change, negative = inhibition, usual class: inhibitors | hit rate 2.3% among 330,000; also: potency is read from the fitted curve at half-maximal effect; nearly all actives have a fitted effect of over 55% in size
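DMSO vehicle served as the neutral condition. Each well held 2,000 cells given 5-fluorouridine plus compound; after 16 hr at 37 °C/5% CO2, ONE-Glo was added and luciferase measured 30 min later.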
Giardia killer – kills Giardia lamblia; hit rate 0.15% among 340,000; AID 540267; Giardia lamblia trophozoite viability; activity change, % at 7.66 µM, hits read low; in the data active = activity change below about -80%; inconclusive = between about -30% and that limit;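 also: parasites exposed to compound for two days anaerobically before the ATP read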
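Viability, read as ATP luminescence: trophozoites at 100 cells/well, compound added, 48 hrs anaerobic at 37 deg C, then 15-30 min room-temperature development before reading.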
TDP1 inh – TDP1 (human) enzyme inhibition. hit rate 0.28% among 350,000. Potency, µM (series often up to 130 µM), without a hit: at the top dose activity change, negative = inhibition, hits mostly inhibitors. AID 485290. Q9NUW8. recombinant TDP1, AlphaScreen DNA substrate cleavage; also: potency is read from the fitted curve at half-maximal effect; nearly all actives have a fitted effect of over 40% in size
Target sequence (Q9NUW8 whole entry, looked up): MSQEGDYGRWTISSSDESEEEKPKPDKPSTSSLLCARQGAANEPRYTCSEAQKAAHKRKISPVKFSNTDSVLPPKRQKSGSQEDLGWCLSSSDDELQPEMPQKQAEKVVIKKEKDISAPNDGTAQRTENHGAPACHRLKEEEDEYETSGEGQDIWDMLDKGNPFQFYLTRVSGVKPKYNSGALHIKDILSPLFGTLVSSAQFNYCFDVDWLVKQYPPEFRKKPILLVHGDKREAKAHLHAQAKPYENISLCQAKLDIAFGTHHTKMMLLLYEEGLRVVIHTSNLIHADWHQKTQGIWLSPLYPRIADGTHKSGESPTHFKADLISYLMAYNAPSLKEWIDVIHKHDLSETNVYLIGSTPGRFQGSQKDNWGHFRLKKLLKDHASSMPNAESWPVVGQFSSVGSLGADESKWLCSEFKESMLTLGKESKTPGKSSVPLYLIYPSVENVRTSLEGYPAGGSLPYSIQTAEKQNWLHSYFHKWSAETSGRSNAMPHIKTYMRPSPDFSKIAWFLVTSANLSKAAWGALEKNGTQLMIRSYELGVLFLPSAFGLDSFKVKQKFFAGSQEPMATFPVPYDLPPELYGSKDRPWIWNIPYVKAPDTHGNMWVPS
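Steps: enzyme plus compound, 15 min RT; add biotin/phosphotyrosine-FITC oligonucleotide (15 nM final), react 5 min; add donor/acceptor beads (10 ug/ml final), 10 min; read AlphaScreen. Tdp1 at 1 nM final.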
IL1B secr inh – inhibitors of inflammasome signaling (IL-1 beta secretion); AID 743279; THP-1 LPS/ATP IL-1B secretion, AlphaLISA, 16 h; stronger effect = lower value; hit rate 4.7% among 360,000; activity change, % at 57.5 µM; in the data active = activity change below about -50%; inconclusive = mostly about -30% to -49%
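Secreted IL-1B measured by AlphaLISA bead assay after 16 h compound exposure of THP-1 cells; compounds (final up to 57.5 uM) added 1 h before LPS (250 ng/mL) and ATP (1.25 mM) stimulation; lower signal means less secretion.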
* marks the source's active call; other numbers are inactive results; ? = inconclusive; · = no result given; [ ] = dose if it differs, or a comment. Unless noted, calls follow the shape of the dose curve; as a rule, active = well fitted curve in the direction sought with a large enough effect; inconclusive = small, poorly fitted or top-dose-only effect, or another doubt; inactive = no such curve, though single readings can be large; an effect the other way counts as inactive or inconclusive. % is scaled to controls: 0 for no effect and ±100 for the full control effect.

SMILES	DT40 TDP1 no CPT	DT40 TDP1 CPT	ELG1 repair inh	Giardia killer	TDP1 inh	IL1B secr inh
O=C1CC2(CCN(C(=O)c3ccc(Br)cc3)CC2)Oc2ccccc21	18.4µM*	?	-24.6%	-17.2	0.6%	-51.5*
CC(C)CCn1nnnc1C(C(C)C)N1CCC(C(N)=O)CC1 (centres undefined)	-5.4%	4.5%	17.0%	-14.4	0.0%	17.6
CC12CCC(=O)N1C(C(=O)NNC(=O)c1ccc(F)cc1)CS2 (centres undefined)	13.6%	2.5%	9.5%	-7.5	-1.2%	-5.6
CCn1c(/C=C2\C(=O)N(C)c3ccccc32)nc2ccccc2c1=O	?	?	-2.0%	1.1	7.1%	0.9
N#Cc1nc(Cl)c(Cl)c(NN)c1Cl	-14.8%	-1.1%	-2.1%	8.6	2.6%	-54.1*
CCOc1cc(CNC(=O)c2ccc(C)c(NC(=O)c3nsc4ccccc34)c2)ccc1OC	7.31µM*	7.31µM*	·	·	2.7%	·
Fc1ccccc1N=C1NN=C(c2ccccc2)CS1	?	?	?	-11.5	1.8%	-90.5*
O=C(NC1CCCCC1)C(c1ccnc2ccccc12)n1c(=O)c(-c2cc3ccccc3[nH]2)nc2ccccc21 (centres undefined)	14.6µM*	?	·	·	·	-11.8
COc1ccc(OC)c(NC(=O)C2CCCN(S(=O)(=O)c3c(C)nn(C)c3C)C2)c1 (centres undefined)	20.6µM*	?	·	17.6	4.7%	-11.5
O=C1CSC(c2cn(-c3ccccc3)nc2-c2cc3ccccc3oc2=O)N1Cc1ccco1 (centres undefined)	?	?	16.4µM*	4.3	6.4%	-11.7
O=C(NCc1ccccn1)c1ccc2c(=O)n3nc(Nc4ccccc4)sc3nc2c1	0.4%	?	?	6.8	-20.6%	-15.1
COc1ccc(Nc2nc(N)c(C(=O)c3ccc(OC)cc3)s2)cc1	1.64µM*	1.64µM*	-17.7%	18.3	·	-74.3*
COc1ccc2c(C)cc(SCC(=O)Nc3nsc(-c4ccccc4C)n3)nc2c1	14.6µM*	?	·	·	-5.3%	·
CC(C)CC1NC(=O)N(Cc2cc(=O)n3ccsc3n2)C1=O (centres undefined)	-15.9%	-0.7%	1.7%	5.6	-0.6%	19.2
CCOC(=O)Cc1nn(C)c(=O)c2ccccc12	?	?	6.2%	1.1	-4.8%	33.4
Cc1ccccc1CNC(=O)c1ccccc1NC(=O)c1nsc2ccccc12	?	?	·	·	0.0%	·
COc1ccc(Cl)cc1NC(=O)CN1CCC(n2nnc3ccccc32)CC1	?	-27.9%	7.31µM*	6.0	7.4%[56.1 µM]	-3.0
O=c1[nH]nc(CNc2ccc(OC(F)(F)F)cc2)c2ccccc12	18.4µM*	20.6µM*	-19.6%	-11.2	2.4%	11.7
CCc1ccc(CN(C)C(=O)c2cc(COc3ccc(-n4cncn4)cc3)on2)cc1	14.6µM*	?	-12.5%	-11.6	2.5%	?
O=C(/C=C/c1ccc(OC2CSC2)cc1)c1ccccc1	18.4µM*	18.4µM*	?	-0.8	5.9%	-10.8
Cc1cccc(C)c1OCc1cc(C(=O)N2CCC(c3ccccc3)CC2)no1	?	?	?	16.1	-5.5%	?
COc1cc(Cl)c(C)cc1NC(=O)CCc1c(C)nc2c3cccnc3nn2c1C	?	?	·	·	9.0%	·
CCOC(=O)C(NC(=O)N(C)C)(Nc1sc(C)c(CC)c1C#N)C(F)(F)F (centres undefined)	-22.0%	-3.4%	0.8%	-12.6	4.7%	-11.2
COc1cccc(CNC(=O)Cn2c(=O)oc3cc(S(=O)(=O)N4CCC(C)CC4)ccc32)c1	5.17µM*	7.31µM*	·	·	3.8%	·
Cc1ccc(-n2ncc(C(=O)Nc3ccc4c(c3)OCO4)c2C2CCN(C(=O)OC(C)(C)C)CC2)c(C)c1	29.1µM*	?	·	·	10.6%	·
CCOC(=O)C(c1ccccc1)N1CCN(c2ccc(OC)cc2)CC1 (centres undefined)	?	-3.2%	?	-5.2	11.0%	10.9
